“And” between values parts separate entries of the source, which are not always exact repeats. Identical values can stand only once. Where a structure was tested more than once in an assay, its records may differ in their call. The source made the active and inactive calls. How the source made its calls: active means hit-call score of the fitted dose curve at least 0.9, where 1 is the maximum; inactive means score below 0.9.

Read-out in one assay: Thrombomodulin, THBD (gene 7056)
Description: BSK_CASM3C_Thrombomodulin: BioMAP Diversity Plus: CASM3C Assay for Thrombomodulin Biomarker Activity (AID 2283051).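 Further: thrombomodulin protein level measured by ELISA 24 h after dosing.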 The conditions noted are these: primary human coronary artery smooth muscle cells; actives raise or lower the signal.
Consider `COC(=O)c1ccccc1CS(=O)(=O)NC(=O)Nc1nc(OC)cc(OC)n1`, for which the outcome was inactive.
On to `COC(=O)c1ccccc1S(=O)(=O)NC(=O)Nc1nc(C)nc(OC)n1`, for which the result was inactive.
The same measure, in the same setting: as for `CC(C)OC(=O)Nc1cccc(Cl)c1`, the entry is “inactive”; as for `CCOc1nc(NC)nc(NC(=O)NS(=O)(=O)c2ccccc2C(=O)OC)n1`, “inactive”.
Regarding `O=C(Nc1ccccc1)Nc1cnns1`, the outcome was inactive.
For `CNC(=O)Oc1ccccc1OC(C)C`, the result was inactive.
By AC50 is commonly meant the concentration at which the activity in the assay is half-maximal. Regarding `O=[N+]([O-])c1c(Cl)c(Cl)c(Cl)c(Cl)c1Cl`, the AC50 was 24.8 µM (active).

Read-out in another assay: Tissue Factor, F3 (gene 2152)
Briefly: BSK_CASM3C_TissueFactor: BioMAP Diversity Plus: CASM3C Assay for Tissue Factor Biomarker Activity (AID 2283052).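 Further: cell surface tissue factor protein level read by ELISA.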 The conditions noted are these: primary human coronary artery smooth muscle cells; actives raise or lower the signal.
`O=C(O)CCCOc1ccc(Cl)cc1Cl`: the outcome was inactive.
As for `O=C(O)C(F)(F)C(F)(F)C(F)(F)C(F)(F)C(F)(F)C(F)(F)C(F)(F)F`, the result was inactive.
With `COc1nn(CSP(=S)(OC)OC)c(=O)s1`, the outcome was inactive.
On the same count and under the same terms, as for `CC1(c2ccc(Oc3ccccc3)cc2)OC(=O)N(Nc2ccccc2)C1=O` (configuration not stated), the entry is “inactive”.
For the compound `ClC1C(Cl)C(Cl)C(Cl)C(Cl)C1Cl` (configuration not stated), the result was inactive.
For the compound `N#CN`, the outcome was inactive.
`COC(=O)c1ccccc1S(=O)(=O)NC(=O)N(C)c1nc(C)nc(OC)n1`: the outcome was inactive.
As to `O=C(NC(=O)c1c(F)cccc1F)Nc1ccc(OC(F)(F)C(F)OC(F)(F)F)c(Cl)c1` (configuration not stated), the outcome was inactive.
Turning to `CNC(=O)/C=C(\C)OP(=O)(OC)OC`, the outcome was inactive.
On the same count and under the same terms, with `O=S(=O)(O)C(F)(F)C(F)(F)C(F)(F)C(F)(F)C(F)(F)C(F)(F)C(F)(F)C(F)(F)F` the entry was “inactive”.
Regarding `COc1cc(OC)nc(NC(=O)NS(=O)(=O)c2cc(NC=O)ccc2C(=O)N(C)C)n1`, the result was inactive.
In the case of `O=C(O)COc1ccc(Cl)cc1Cl`, the result was inactive.
As for `CC1(C)C(C=C(Cl)Cl)C1C(=O)OC(C#N)c1ccc(F)c(Oc2ccccc2)c1` (configuration not stated), the outcome was inactive.
As to `CCN(CC)C(=O)SCc1ccc(Cl)cc1`, the result was inactive.
As to `Oc1cc(Cl)ccc1Oc1ccc(Cl)cc1Cl`, the AC50 was 28.3 µM (active) and 27.8 µM (active) and 22.2 µM (active); the outcome was inactive.
As for `Oc1ccc(Cl)cc1Cc1ccccc1`, the AC50 was 31.3 µM (active) [middle of 4 runs] and the result was inactive.
In the case of `C[C@H]1[C@H](c2ccc(Cl)cc2)SC(=O)N1C(=O)NC1CCCCC1`, the result was inactive.
With `CC(C)(C)C(O)/C(=C\c1ccc(Cl)cc1Cl)n1cncn1` (configuration not stated), the result was inactive.
As for `CCC(C)(NC(=O)c1cc(Cl)c(C)c(Cl)c1)C(=O)CCl` (configuration not stated), the result was inactive.
As to `COC(=O)c1ccccc1CS(=O)(=O)NC(=O)Nc1nc(OC)cc(OC)n1`, the result was inactive.
Turning to `COC(=O)c1ccccc1S(=O)(=O)NC(=O)Nc1nc(C)nc(OC)n1`, the outcome was inactive.
Turning to `CC(C)OC(=O)Nc1cccc(Cl)c1`, the outcome was inactive.
Same read-out and setting: with `CCOc1nc(NC)nc(NC(=O)NS(=O)(=O)c2ccccc2C(=O)OC)n1` the entry was “inactive”; with `O=C(Nc1ccccc1)Nc1cnns1`, “inactive”; with `CNC(=O)Oc1ccccc1OC(C)C`, “inactive”.
Turning to `O=[N+]([O-])c1c(Cl)c(Cl)c(Cl)c(Cl)c1Cl`, the result was inactive.

Read-out in a further assay: Interferon-gamma inducible Protein 10 (IP10), CXCL10 (gene 3627)
Description: BSK_hDFCGF_IP10: BioMAP Diversity Plus: hDFCGF Assay for Interferon-gamma inducible Protein 10 (IP10) Biomarker Activity (AID 2283053). The conditions noted are these: primary human foreskin fibroblasts; actives raise or lower the signal. The gist of the method:
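ELISA read-out of IP-10 (CXCL10) from primary human skin fibroblasts, 24 h after compound addition. Gain or loss of signal versus DMSO baseline, bidirectional curve fitting.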
Consider `O=C(O)CCCOc1ccc(Cl)cc1Cl`, for which the outcome was inactive.
For the compound `O=C(O)C(F)(F)C(F)(F)C(F)(F)C(F)(F)C(F)(F)C(F)(F)C(F)(F)F`, the outcome was inactive.
Regarding `COc1nn(CSP(=S)(OC)OC)c(=O)s1`, the AC50 is 20 µM (active).
For the compound `CC1(c2ccc(Oc3ccccc3)cc2)OC(=O)N(Nc2ccccc2)C1=O` (configuration not stated), the outcome was inactive.
For `ClC1C(Cl)C(Cl)C(Cl)C(Cl)C1Cl` (configuration not stated), the AC50 was 32.2 µM (active) and the outcome was inactive.
With `N#CN`, the outcome was inactive.
As for `COC(=O)c1ccccc1S(=O)(=O)NC(=O)N(C)c1nc(C)nc(OC)n1`, the AC50 is 28.7 µM (active).
Turning to `O=C(NC(=O)c1c(F)cccc1F)Nc1ccc(OC(F)(F)C(F)OC(F)(F)F)c(Cl)c1` (configuration not stated), the outcome was inactive.
With `CNC(=O)/C=C(\C)OP(=O)(OC)OC`, the outcome was inactive.
As for `O=S(=O)(O)C(F)(F)C(F)(F)C(F)(F)C(F)(F)C(F)(F)C(F)(F)C(F)(F)C(F)(F)F`, the AC50 was 21.7 µM (active) [middle of 7 runs] and the result was inactive.
As for `COc1cc(OC)nc(NC(=O)NS(=O)(=O)c2cc(NC=O)ccc2C(=O)N(C)C)n1`, the result was inactive.
In the case of `O=C(O)COc1ccc(Cl)cc1Cl`, the result was inactive.
Consider `CC1(C)C(C=C(Cl)Cl)C1C(=O)OC(C#N)c1ccc(F)c(Oc2ccccc2)c1` (configuration not stated), for which the result was inactive.
As to `CCN(CC)C(=O)SCc1ccc(Cl)cc1`, the outcome was inactive.
With `Oc1cc(Cl)ccc1Oc1ccc(Cl)cc1Cl`, the AC50 was 15.4 µM (active) [middle of 4 runs].
For `C[C@H]1[C@H](c2ccc(Cl)cc2)SC(=O)N1C(=O)NC1CCCCC1`, the AC50 is 20 µM (active).
Consider `CC(C)(C)C(O)/C(=C\c1ccc(Cl)cc1Cl)n1cncn1` (configuration not stated), for which the half-maximal activity concentration (AC50) was 36.5 µM (active).
With `CCC(C)(NC(=O)c1cc(Cl)c(C)c(Cl)c1)C(=O)CCl` (configuration not stated), the AC50 was 5.56 µM (active).
With `COC(=O)c1ccccc1CS(=O)(=O)NC(=O)Nc1nc(OC)cc(OC)n1`, the result was inactive.
`COC(=O)c1ccccc1S(=O)(=O)NC(=O)Nc1nc(C)nc(OC)n1`: the result was inactive.
In the case of `CC(C)OC(=O)Nc1cccc(Cl)c1`, the result was inactive.
Turning to `CCOc1nc(NC)nc(NC(=O)NS(=O)(=O)c2ccccc2C(=O)OC)n1`, the AC50 was 26.5 µM (active).
With `O=C(Nc1ccccc1)Nc1cnns1`, the result was inactive.
For `CNC(=O)Oc1ccccc1OC(C)C`, the outcome was inactive.
With `O=[N+]([O-])c1c(Cl)c(Cl)c(Cl)c(Cl)c1Cl`, the AC50 was 38 µM (active).

The values are drawn from PubChem BioAssay (EPA / NIEHS).
